Measurements: PMC7862700, “An all-to-all approach to the identification of sequence-specific readers for epigenetic DNA modifications on cytosine”

What follows are sequences tested against SPI1 (Homo sapiens, UniProt P17947 1-270) (assay: DAPPL (digital affinity profiling via proximity ligation, sequencing); 10 mM Tris-HCl pH 7.5, 50 mM NaCl, 1 mM DTT, 4% glycerol, room temperature, 30 min; GST-TFs on glutathione beads, 16-mer random dsDNA library, 0.1% formaldehyde crosslink after washing; high values mean tight binding). Conditions: protein: recombinant; tags: N-terminal GST; dsDNA, one strand shown.
Method in brief: (§1)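 Beads coated with glutathione captured GST-fused human transcription factors that had been expressed in yeast, and the factors were then given DNA barcodes and pooled with a tag-only sample. The pools were incubated with 200 nmole of a random double-stranded 16-mer DNA library in Tris/NaCl/DTT/glycerol buffer for 30 min at room temperature, washed, crosslinked with 0.1% formaldehyde and proximity-ligated with BsaI/T4 ligase at 37 °C for 1 h. PCR amplification and Illumina NextSeq500 sequencing came last. Binding signal is each hexamer's read frequency for a factor divided by its frequency for the tag-only sample.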

In order of rising binding signal:
1. AATGCC  1.06 fold enrichment (6-mer frequency, TF over GST control)
2. CTGATT  1.09 fold enrichment (6-mer frequency, TF over GST control)
3. CGCGCT  1.1 fold enrichment (6-mer frequency, TF over GST control)
4. TTAAGC  1.1 fold enrichment (6-mer frequency, TF over GST control)
5. ACCGAT  1.1 fold enrichment (6-mer frequency, TF over GST control)
6. ATGCGC  1.11 fold enrichment (6-mer frequency, TF over GST control)
7. TACGCG  1.12 fold enrichment (6-mer frequency, TF over GST control)
8. AATCAA  1.15 fold enrichment (6-mer frequency, TF over GST control)
9. GCTAAA  1.16 fold enrichment (6-mer frequency, TF over GST control)
10. ATTCAC  1.16 fold enrichment (6-mer frequency, TF over GST control)
11. AACATT  1.17 fold enrichment (6-mer frequency, TF over GST control)
12. TACTAC  1.2 fold enrichment (6-mer frequency, TF over GST control)
13. TGCGAT  1.2 fold enrichment (6-mer frequency, TF over GST control)
14. CCTATG  1.21 fold enrichment (6-mer frequency, TF over GST control)
15. GGCTCC  1.22 fold enrichment (6-mer frequency, TF over GST control)
16. CCCGCA  1.22 fold enrichment (6-mer frequency, TF over GST control)
17. ATTTCA  1.23 fold enrichment (6-mer frequency, TF over GST control)
18. ACGCTT  1.23 fold enrichment (6-mer frequency, TF over GST control)
19. ACCTTA  1.24 fold enrichment (6-mer frequency, TF over GST control)
20. AATAAT  1.24 fold enrichment (6-mer frequency, TF over GST control)
21. TACTTT  1.25 fold enrichment (6-mer frequency, TF over GST control)
22. CATTCT  1.26 fold enrichment (6-mer frequency, TF over GST control)
23. TACCTC  1.27 fold enrichment (6-mer frequency, TF over GST control)
24. TATTCA  1.29 fold enrichment (6-mer frequency, TF over GST control)
25. CTATTC  1.29 fold enrichment (6-mer frequency, TF over GST control)
26. TTATCT  1.31 fold enrichment (6-mer frequency, TF over GST control)
27. TCCATT  1.33 fold enrichment (6-mer frequency, TF over GST control)
28. AATTAC  1.35 fold enrichment (6-mer frequency, TF over GST control)
29. AAGTAT  1.36 fold enrichment (6-mer frequency, TF over GST control)
30. CCCTAC  1.36 fold enrichment (6-mer frequency, TF over GST control)
31. CGATGG  1.41 fold enrichment (6-mer frequency, TF over GST control)
32. TTATCC  1.41 fold enrichment (6-mer frequency, TF over GST control)
33. TCGACT  1.42 fold enrichment (6-mer frequency, TF over GST control)
34. CTCCGG  1.43 fold enrichment (6-mer frequency, TF over GST control)
35. AATGGT  1.43 fold enrichment (6-mer frequency, TF over GST control)
36. TCCTCG  1.46 fold enrichment (6-mer frequency, TF over GST control)
37. CTGTTT  1.6 fold enrichment (6-mer frequency, TF over GST control)
38. CTTATT  1.61 fold enrichment (6-mer frequency, TF over GST control)
39. ACACTT  1.95 fold enrichment (6-mer frequency, TF over GST control)
40. TTCCTG  2.64 fold enrichment (6-mer frequency, TF over GST control)

What follows are sequences tested against SPIB (Homo sapiens, UniProt Q01892 1-262) in the same assay as above. Conditions: protein: recombinant; tags: N-terminal GST; dsDNA, one strand shown.
SPIB, sequence (Q01892 whole entry): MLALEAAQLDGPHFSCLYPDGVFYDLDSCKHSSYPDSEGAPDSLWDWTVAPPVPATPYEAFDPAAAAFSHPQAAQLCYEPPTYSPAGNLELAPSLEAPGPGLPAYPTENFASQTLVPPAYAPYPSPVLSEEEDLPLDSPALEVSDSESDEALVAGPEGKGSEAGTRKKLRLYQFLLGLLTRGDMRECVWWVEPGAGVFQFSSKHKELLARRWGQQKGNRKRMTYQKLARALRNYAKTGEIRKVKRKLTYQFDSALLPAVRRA
Method in brief: as §1

In order of falling binding signal:
1. TTCCTG  2.36 fold enrichment (6-mer frequency, TF over GST control)
2. ACACTT  1.67 fold enrichment (6-mer frequency, TF over GST control)
3. CGATGG  1.58 fold enrichment (6-mer frequency, TF over GST control)
4. CTCCGG  1.54 fold enrichment (6-mer frequency, TF over GST control)
5. TTATCC  1.54 fold enrichment (6-mer frequency, TF over GST control)
6. AATGGT  1.52 fold enrichment (6-mer frequency, TF over GST control)
7. ACGCTT  1.5 fold enrichment (6-mer frequency, TF over GST control)
8. AAGTAT  1.48 fold enrichment (6-mer frequency, TF over GST control)
9. CTTATT  1.44 fold enrichment (6-mer frequency, TF over GST control)
10. CTGTTT  1.43 fold enrichment (6-mer frequency, TF over GST control)
11. TACTAC  1.41 fold enrichment (6-mer frequency, TF over GST control)
12. TCGACT  1.39 fold enrichment (6-mer frequency, TF over GST control)
13. TCCATT  1.39 fold enrichment (6-mer frequency, TF over GST control)
14. GGCTCC  1.39 fold enrichment (6-mer frequency, TF over GST control)
15. TACTTT  1.36 fold enrichment (6-mer frequency, TF over GST control)
16. AATTAC  1.35 fold enrichment (6-mer frequency, TF over GST control)
17. TTATCT  1.34 fold enrichment (6-mer frequency, TF over GST control)
18. AACATT  1.34 fold enrichment (6-mer frequency, TF over GST control)
19. TCCTCG  1.32 fold enrichment (6-mer frequency, TF over GST control)
20. AATAAT  1.32 fold enrichment (6-mer frequency, TF over GST control)
21. CCCGCA  1.29 fold enrichment (6-mer frequency, TF over GST control)
22. TATTCA  1.27 fold enrichment (6-mer frequency, TF over GST control)
23. CGCGCT  1.27 fold enrichment (6-mer frequency, TF over GST control)
24. ATTTCA  1.26 fold enrichment (6-mer frequency, TF over GST control)
25. CCCTAC  1.25 fold enrichment (6-mer frequency, TF over GST control)
26. CTATTC  1.23 fold enrichment (6-mer frequency, TF over GST control)
27. CATTCT  1.22 fold enrichment (6-mer frequency, TF over GST control)
28. ACCTTA  1.21 fold enrichment (6-mer frequency, TF over GST control)
29. TACCTC  1.21 fold enrichment (6-mer frequency, TF over GST control)
30. CTGATT  1.21 fold enrichment (6-mer frequency, TF over GST control)
31. ATGCGC  1.21 fold enrichment (6-mer frequency, TF over GST control)
32. ATTCAC  1.2 fold enrichment (6-mer frequency, TF over GST control)
33. CCTATG  1.19 fold enrichment (6-mer frequency, TF over GST control)
34. AATGCC  1.17 fold enrichment (6-mer frequency, TF over GST control)
35. GCTAAA  1.14 fold enrichment (6-mer frequency, TF over GST control)
36. AATCAA  1.14 fold enrichment (6-mer frequency, TF over GST control)
37. TACGCG  1.13 fold enrichment (6-mer frequency, TF over GST control)
38. ACCGAT  1.13 fold enrichment (6-mer frequency, TF over GST control)
39. TTAAGC  1.08 fold enrichment (6-mer frequency, TF over GST control)
40. TGCGAT  1.08 fold enrichment (6-mer frequency, TF over GST control)

What follows are sequences tested against T1, ELK3 (Homo sapiens, UniProt P41970 1-407) in the same assay as above. Conditions: protein: recombinant; tags: N-terminal GST; dsDNA, one strand shown.
T1 sequence: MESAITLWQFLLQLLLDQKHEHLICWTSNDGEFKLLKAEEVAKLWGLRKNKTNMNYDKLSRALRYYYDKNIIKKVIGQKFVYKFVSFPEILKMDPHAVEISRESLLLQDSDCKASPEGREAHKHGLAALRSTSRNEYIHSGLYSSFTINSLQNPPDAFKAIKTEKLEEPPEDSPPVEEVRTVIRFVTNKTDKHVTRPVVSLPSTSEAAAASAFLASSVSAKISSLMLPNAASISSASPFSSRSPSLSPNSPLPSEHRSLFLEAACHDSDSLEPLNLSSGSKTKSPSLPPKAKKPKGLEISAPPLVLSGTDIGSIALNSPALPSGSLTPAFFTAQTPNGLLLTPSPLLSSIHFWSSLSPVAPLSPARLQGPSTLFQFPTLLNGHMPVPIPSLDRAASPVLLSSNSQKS
Method in brief: as §1

In order of rising binding signal:
1. GCTAAA  1.04 fold enrichment (6-mer frequency, TF over GST control)
2. ACCGAT  1.04 fold enrichment (6-mer frequency, TF over GST control)
3. AATGCC  1.08 fold enrichment (6-mer frequency, TF over GST control)
4. ATGCGC  1.08 fold enrichment (6-mer frequency, TF over GST control)
5. TACTTT  1.11 fold enrichment (6-mer frequency, TF over GST control)
6. ACCTTA  1.13 fold enrichment (6-mer frequency, TF over GST control)
7. CTATTC  1.13 fold enrichment (6-mer frequency, TF over GST control)
8. AATCAA  1.14 fold enrichment (6-mer frequency, TF over GST control)
9. CCTATG  1.18 fold enrichment (6-mer frequency, TF over GST control)
10. TTAAGC  1.18 fold enrichment (6-mer frequency, TF over GST control)
11. TACTAC  1.2 fold enrichment (6-mer frequency, TF over GST control)
12. CGCGCT  1.21 fold enrichment (6-mer frequency, TF over GST control)
13. CTGATT  1.21 fold enrichment (6-mer frequency, TF over GST control)
14. ATTTCA  1.23 fold enrichment (6-mer frequency, TF over GST control)
15. AATTAC  1.24 fold enrichment (6-mer frequency, TF over GST control)
16. AACATT  1.25 fold enrichment (6-mer frequency, TF over GST control)
17. CCCGCA  1.25 fold enrichment (6-mer frequency, TF over GST control)
18. TCCATT  1.26 fold enrichment (6-mer frequency, TF over GST control)
19. TACCTC  1.27 fold enrichment (6-mer frequency, TF over GST control)
20. GGCTCC  1.27 fold enrichment (6-mer frequency, TF over GST control)
21. CATTCT  1.28 fold enrichment (6-mer frequency, TF over GST control)
22. TACGCG  1.28 fold enrichment (6-mer frequency, TF over GST control)
23. TGCGAT  1.31 fold enrichment (6-mer frequency, TF over GST control)
24. CTGTTT  1.34 fold enrichment (6-mer frequency, TF over GST control)
25. TATTCA  1.35 fold enrichment (6-mer frequency, TF over GST control)
26. ATTCAC  1.35 fold enrichment (6-mer frequency, TF over GST control)
27. TTATCT  1.36 fold enrichment (6-mer frequency, TF over GST control)
28. AATAAT  1.39 fold enrichment (6-mer frequency, TF over GST control)
29. CGATGG  1.4 fold enrichment (6-mer frequency, TF over GST control)
30. AATGGT  1.41 fold enrichment (6-mer frequency, TF over GST control)
31. ACGCTT  1.44 fold enrichment (6-mer frequency, TF over GST control)
32. AAGTAT  1.46 fold enrichment (6-mer frequency, TF over GST control)
33. TCGACT  1.47 fold enrichment (6-mer frequency, TF over GST control)
34. TCCTCG  1.49 fold enrichment (6-mer frequency, TF over GST control)
35. TTATCC  1.5 fold enrichment (6-mer frequency, TF over GST control)
36. CTTATT  1.59 fold enrichment (6-mer frequency, TF over GST control)
37. CTCCGG  1.6 fold enrichment (6-mer frequency, TF over GST control)
38. CCCTAC  1.65 fold enrichment (6-mer frequency, TF over GST control)
39. ACACTT  1.74 fold enrichment (6-mer frequency, TF over GST control)
40. TTCCTG  2.28 fold enrichment (6-mer frequency, TF over GST control)
